HCV inh: qHTS Assay for Inhibitors of Hepatitis C Virus (HCV); 340,000 compounds, 3.4% hits; Potency, µM (doses to about 41.8 µM), without a hit: at the highest dose activity change, negative = inhibition, hits mostly inhibitors; AID 651820, 2012; Huh7.5.1 HCVcc-Cre infection, luciferase reporter, 44 h; note: potency is the fitted concentration of half-maximal effect; % is set by controls: 0 for no effect and ±100 for the full control effect
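Cells seeded at 1,000/well and cultured 4 h, then compounds added followed by HCVcc-Cre virus (~0.5 moi). After 44 h further culture, luciferase substrate was added, plates held 15 min at room temperature, and luminescence read for 15 sec.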
SARS PLP yeast: qHTS of Yeast-based Assay for SARS-CoV PLP. 330,000 compounds, 0.19% hits. Potency, µM (top dose mostly 32.9 µM), for inactives: at the highest dose activity, positive = growth rescue, usual class: activators. AID 485353, 2010. S. cerevisiae expressing SARS-CoV PLpro, growth rescue; calls by dose curve; note: potency is the fitted concentration of half-maximal effect; 0% is about no effect; nearly all actives have a fitted effect of over 55% in size
HCMV antiviral: qHTS Assay for inhibitors of the human cytomegalovirus (HCMV); HFF cells, HCMV-luciferase reporter, 72 h; hits give low values; activity change, negative = inhibition, % at 57.5 µM; 410,000 compounds, 4.5% hits; in the data active = activity change below about -60%; inconclusive = no clear call, values can overlap the other calls; inactive = above about -39%; note: % is set by controls: 0 for no effect and ±100 for the full control effect
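Human foreskin fibroblasts infected with luciferase-reporter HCMV at MOI 1 PFU/cell, compounds at two doses. Luciferase measured 72 h post infection; normalized to buffer-only basal and Salinomycin (10uM) controls.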
Pf growth 48h: Primary qHTS for delayed death inhibitors of the malarial parasite plastid, 48 hour incubation; 310,000 compounds, 5.9% hits; P. falciparum luciferase growth in erythrocytes, 48 h; Potency, µM (top dose mostly 28.7 µM), without a hit: at the highest dose activity change, negative = inhibition, most hits filed as inhibitors; note: potency is the fitted concentration of half-maximal effect; % is set by controls: 0 for no effect and ±100 for the full control effect
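Parasite viability was followed by luminescence of a genomically integrated firefly luciferase. Cultures held 0.1% parasitemia at 2% hematocrit (final), incubated under 5% CO2 at 37 C.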
Pf growth 96h: Primary qHTS for delayed death inhibitors of the malarial parasite plastid, 96 hour incubation; P. falciparum luciferase reporter growth, 96 h; Potency, µM (titrated, usually from 28.7 µM), for the others: at the top dose activity change, negative = inhibition, usual class: inhibitors; 320,000 compounds, 6.9% hits; AID 504834, 2011; note: potency is the fitted concentration of half-maximal effect; % is set by controls: 0 for no effect and ±100 for the full control effect
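Readout is luminescence from an integrated firefly luciferase in P. falciparum. Red cells, 2% hematocrit and 0.05% parasitemia final, were cultured with compound through two parasite generations (96 hours) at 37 C, 5% CO2.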
Sm TGR block: qHTS Assay for the Inhibitors of Schistosoma Mansoni Peroxiredoxins. 360,000 compounds, 3% hits. AID 485364, 2010. purified TGR, DTNB reduction, TNB absorbance 405 nm. Schistosoma mansoni thioredoxin glutathione reductase (TGR), Q962Y6. Potency, µM (titrated, usually from 114 µM), for the others: at the top dose activity change, negative = inhibition, hits mostly inhibitors; note: potency is the fitted concentration of half-maximal effect; % is set by controls: 0 for no effect and ±100 for the full control effect; nearly all actives have a fitted effect of over 60% in size
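Kinetic colorimetric format: TGR-catalysed, NADPH-driven DTNB reduction monitored via TNB absorbance. Enzyme dispensed at 20 nM; compound exposure 15 min at room temperature before reaction start.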
Active calls of the source: *; ? = inconclusive; / = not tested or not shown; ! = a repeat was not active; [ ] = remark or other dose. This is a sample that favours compounds with a hit; in the whole collection about 15% have one here. Unless noted, calls come from the whole dose curve; as a rule, active = well fitted curve in the direction sought with a large enough effect; inconclusive = small, poorly fitted or top-dose-only effect, or another doubt; inactive = no such curve, though single readings can be large; an effect the other way counts as inactive or inconclusive.

SMILES | HCV inh | SARS PLP yeast | HCMV antiviral | Pf growth 48h | Pf growth 96h | Sm TGR block
CN(Cc1ccccc1)Cc1nc2c(c(=O)n(C)c(=O)n2C)n1Cc1ccc(F)cc1 | -18.1% | -3.3% | -5.7 | 11.7µM* | 11.7µM* | 6.1%
COc1cccc(-c2ccc(NC(=O)C3CCCN(Cc4ccc(CO)o4)C3)cc2)c1 (stereo not given) | -25.9% | -5.1% | -1.6 | ? | ? | -15.6%
C=CCCC(=O)N1C[C@H]2CON(C)[C@H]2C[C@H]1c1cccc(Oc2ccccc2)c1 | / | / | -0.5 | / | / | /
N#CC(C#N)=C1C=CC=CN1/C(=C\c1ccco1)C(=O)c1ccccc1 | ? | -15.7% | -99.6* | ? | ? | 2.82µM*
CCn1nc(C)c(NC(=O)/C=C/c2cnn(C)c2C)c1C | -2.8% | -18.8% | 17.3 | 18.9% | 10.4% | 9.6%
C=CCN1C(=O)/C(=C\c2cccs2)C(C(=O)OC)=C1C | ? | -3.9% | 106.6 | / | ? | -19.4%
O=[N+]([O-])c1cccc(CON=Cc2ccccc2O)c1 | / | / | 51.1 | / | / | /
COc1ccc(OC)c(S(=O)(=O)Nc2cc3c4c(c2)C(C)C(=O)N4CCC3)c1 (stereo not given) | -24.4% | -5.1% | -7.8 | ? | -18.7% | -5.4%
CN(C)/C=N/C(=S)Nc1ccccc1Cl | 2.3% | -0.6% | -31.3 | 72.8% | 10.2% | /
CC(C)CC(=O)NC(=S)NCCc1ccccc1 | 17.3% | 1.6% | 25.4 | ? | ? | ?
Cc1ccc(N=C2SC(C(=O)O)CC(=O)N2C)cc1C (stereo not given) | 8.7% | 0.2% | 14.5 | 38.6% | 11.7µM* | 8.2%
C/C(=N\NC(=S)NC1CCCCC1)c1cccc(Br)c1 | 0.2% | 3.1% | 88.3 | 1.04µM* | 0.465µM* | 8.2%
CCn1cc([N+](=O)[O-])c(C(=O)Nc2ccc(Cn3nc(C)cc3C)cc2)n1 | -39.2% | 3.0% | -17.4 | -7.6% | ? | 7.9%
O=[N+]([O-])c1ccc(Cl)c2c1C1C=CCC1C(c1ccccn1)N2 (stereo not given) | -24.1% | -0.5% | -8.8 | ? | -23.7% | 20µM*
CCCCn1c(C)csc1=Nc1cccnc1 | 6.1% | 2.7% | -63.3* | -0.6% | ? | -22.9%
COc1ccc(CNC(=O)c2cccc(N(C)C)c2)cc1 | -13.4% | -10.0% | 23.8 | 17.5% | 1.85µM* | 18.0%
C[C@H](CO)N1C[C@H](C)[C@@H](CN(C)S(=O)(=O)c2ccc(F)cc2)Oc2cc(Br)ccc2S1(=O)=O | / | / | -1.6 | / | / | /
CCCCn1c(-c2ccc(S(=O)(=O)N3CCOCC3)cc2)csc1=Nc1ccccc1 | / | / | -37.7 | / | / | 0.0%
O=C(O)c1ccc(N/N=C/c2ccc(OC(=O)c3ccccc3Cl)cc2)cc1 | 35.1% | 0.4% | -67.6* | 41.0% | 157.6% | -1.2%
CCOc1ccccc1N(CC(=O)Nc1cc(OC)ccc1OC)S(=O)(=O)c1ccccc1 | ? | 0.1% | -102.2* | ? | 48.2% | 3.4%
Cc1ccc(Nc2nc(N)nc(CN3CCN(Cc4ccc5c(c4)OCO5)CC3)n2)cc1 | -26.6% | -1.1% | -28.9 | 10.4µM* | / | -19.7%
O=C(Nc1cc(S(=O)(=O)N2CCCCC2)ccc1Cl)c1ccc(F)cc1 | ? | -20.0% | -17.2 | ? | ? | -10.0%
COC(=O)C1=C(N)Oc2cc(C)n(Cc3cccnc3)c(=O)c2C1c1ccc(OC)c(OC)c1 (stereo not given) | 5.9% | 4.8% | 27.9 | -17.6% | -13.4% | 4.4%
Cc1cc(C)c(S(=O)(=O)Nc2ccc(Cl)cn2)c(C)c1 | 2.0% | 4.3% | -6.4 | 10.4µM* | 19.7% | 4.4%
O=C(CC[C@H]1O[C@@H](n2ccc(=O)[nH]c2=O)[C@H](O)[C@@H]1O)NC1CCN(Cc2ccccc2)C1 (stereo not given in full) | / | / | -6.9 | / | / | /
SMILES | HCV inh | SARS PLP yeast | HCMV antiviral | Pf growth 48h | Pf growth 96h | Sm TGR block
O=C(COc1ccc(Cl)cc1Br)OCC(=O)c1ccc[nH]1 | 16.4% | -2.6% | -11.8 | / | / | /
CC(=O)Nc1ccc(S(=O)(=O)N2CCC(C(=O)N[C@@H](C)C(=O)NC3CCCC3)CC2)cc1 | -0.4% | ? | 0.0 | 33.5% | 1.3% | -30.5%
O=C(c1cc(COc2cccc(C(F)(F)F)c2)on1)N1CCC(Oc2cccnc2)CC1 | 11.2µM* | ? | -39.2 | -15.3% | 54.3% | 0.8%
Cc1nn(Cc2ccc(F)cc2)c2sc(C(=O)Nc3ccccc3N3CCOCC3)cc12 | ? | 12.5% | ? | 6.3% | 17.5% | 4.4%
COC(=O)CNc1nc(Cl)nc(NC2CCCCC2)n1 | -6.9% | 0.9% | 124.9 | 45.0% | 5.22µM* | -9.5%
CCCN1CCN(CC2=C(C(=O)OCC)C(c3ccc(Cl)cc3)NC(=O)N2)CC1 (stereo not given) | / | / | -10.1 | / | / | 2.2%
COC(=O)[C@]1(C)N[C@H](CN(C)C(=O)c2ccccc2)[C@@H]2C(=O)N(C)C(=O)[C@@H]21 | 3.98µM* | -1.4% | 7.9 | / | / | /
Oc1ccc(-c2nc(-c3ccc(F)cc3)c(-c3ccncc3)[nH]2)cc1 | ? | / | -8.7 | ? | 13.1µM* | -11.2%
CN1c2ccccc2C(NCCCCCCC(=O)O)c2ccc(Cl)cc2S1(=O)=O (stereo not given) | / | / | / | -24.5% | ? | /
CCC(C)Nc1ccc(NC(C)CC)cc1 (stereo not given) | 22.4µM* | 2.8% | / | 1.04µM* | 1.17µM* | 31.6µM*
Cc1ccc(Nc2nc(N)nc(CN3CCN(Cc4ccc5c(c4)OCO5)CC3)n2)cc1Cl | 31.6µM* | 7.1% | -19.9 | ? | 101.2%[5.75 µM] | 0.6%
C=C(C)Cn1c2ccc(NC(=O)CCOCC)cc2c(=O)n1C | / | / | 17.7 | / | / | /
Cc1sc2nc(-c3ccc(Br)cc3)oc(=O)c2c1C | 23.4% | -3.0% | / | 0.0% | 161.2% | 10.9%
CCOc1ccccc1C(=O)Nc1cccc(-c2ccc(N3CCOCC3)nn2)c1 | ? | -18.7% | 24.8 | ? | 9.28µM* | -1.5%
CC(C)CCOC(=O)C[N+](C)(C)CCOC1CC2CCC1(C)C2(C)C (stereo not given) | -4.7% | -3.2% | ? | ? | 246.2% | 0.6%
CC(NCC(O)COc1ccc2ccccc2c1)c1ccccc1 (stereo not given) | 6.31µM* | 0.2% | -84.1* | 9.28µM* | 9.28µM* | 5.6%
O=C(Nc1ccc(S(=O)(=O)N2CCCCC2)cc1)c1ccc(F)cc1 | ? | -6.6% | ? | -11.2% | -7.1% | 4.9%
COc1ccc(C(=O)N2CCC(C)(C(=O)NS(=O)(=O)C3CC3)C2)c(OC)c1 (stereo not given) | / | / | -2.5 | / | / | /
CC(NC(=O)c1ccc2c(c1)sc1nc(-c3ccccc3)cn12)C12CC3CC(CC(C3)C1)C2 (stereo not given) | / | / | / | / | / | -8.9%
COc1ccc(NC(=O)N(C)C[C@H]2Oc3c(NC(=O)c4ccncc4)cccc3C(=O)N([C@H](C)CO)C[C@@H]2C)cc1 | 13.7% | 6.5% | -1.3 | / | / | /
COc1ccc(C(=O)/C(=C\c2ccco2)N2C=CC=CC2=C(C#N)C#N)cc1 | 11.2µM* | -5.2% | / | ? | ? | ?

Compound activity from PubChem.
